In PubChem BioAssay AID1159580 (chemical genetic matrix, 2015):
Among all 5,500 compounds or so, about 2,000 (36%) were called active. Not shown: some 18% with an inconclusive outcome. The list shows a part of the results. Values without a mark were called inactive. Rule as the data show it: active = normalized growth mostly below about 0.91 (no sharp cut-off); inconclusive = no clear call, values can overlap the other calls; inactive = mostly above about 0.92.

Assay: chemical genetic growth profiling, strain panel (AID 1159580);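 also: tested at 20 µM; growth read once vehicle control cultures reached saturation at 30 °C; 1 = growth at the plate median or of vehicle wells; lower values mean less growth of the strain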
Details: S. cerevisiae deletion strains, growth OD

## C[C@@H]1OC(O[C@H]2[C@H](OC(=O)[C@]34CCC(C)(C)CC3C3=CCC5[C@@]6(C)CC[C@H](OC7O[C@@H](C)[C@H](O[C@@H]8OC[C@@H](O)[C@H](O)[C@H]8O)[C@@H](O)[C@H]7O)C(C)(C)C6CC[C@@]5(C)[C@]3(C)CC4O)OC[C@H](O)[C@H]2O)[C@H](O)[C@H](O)[C@H]1O[C@@H]1O[C@H](CO)[C@@H](O)[C@H](O)[C@H]1O (some centres not stated)
Locus YBR021W, strain FUR4, stronger effect = lower value
  normalized growth: 0.963
Locus YBR229C, strain ROT2, stronger effect = lower value
  normalized growth: 0.967
Locus YCL029C, strain bik1, stronger effect = lower value
  normalized growth: 1.01
Locus YDL035C, strain GPR1, stronger effect = lower value
  normalized growth: 0.785 (active)
Locus YDL074C, strain BRE1, stronger effect = lower value
  normalized growth: 0.885
Locus YDL101C, strain DUN1, stronger effect = lower value
  normalized growth: 0.984
Locus YDL134C, strain PPH21, stronger effect = lower value
  normalized growth: 0.883 (active)
Locus YDL185W, strain tfp1, stronger effect = lower value
  normalized growth: 0.974
Locus YDL192W, strain arf1, stronger effect = lower value
  normalized growth: 0.825 (active)
Locus YDR101C, strain arx1, stronger effect = lower value
  normalized growth: 0.985
Locus YDR162C, strain NBP2, stronger effect = lower value
  normalized growth: 0.0581 (active)
Locus YDR318W, strain mcm21, stronger effect = lower value
  normalized growth: 0.917
Locus YDR388W, stronger effect = lower value
  normalized growth: 0.918 (active)
Locus YDR502C, strain sam2, stronger effect = lower value
  normalized growth: 0.936
Locus YEL061C, strain CIN8, stronger effect = lower value
  normalized growth: 0.95
Locus YER110C, stronger effect = lower value
  normalized growth: 0.996
Locus YER155C, strain BEM2, stronger effect = lower value
  normalized growth: 1.12 [resistant] (active)
Locus YER167W, strain BCK2, stronger effect = lower value
  normalized growth: 0.895 (active)
Locus YGL078C, strain dbp3, stronger effect = lower value
  normalized growth: 0.929
Locus YGL086W, strain mad1, stronger effect = lower value
  normalized growth: 0.977
Locus YGL248W, strain PDE1, stronger effect = lower value
  normalized growth: 0.993
Locus YGR135W, strain pre9, stronger effect = lower value
  normalized growth: 0.978
Locus YGR252W, strain gcn5, stronger effect = lower value
  normalized growth: 0.934
Locus YHR030C, strain SLT2, stronger effect = lower value
  normalized growth: 0.323 (active)
Locus YHR079C, strain IRE1 (second series), stronger effect = lower value
  normalized growth: 0.975
Locus YHR094C, strain hxt1, stronger effect = lower value
  normalized growth: 0.982
Locus YHR129C, strain ARP1, stronger effect = lower value
  normalized growth: 0.923
Locus YHR200W, strain rpn10, stronger effect = lower value
  normalized growth: 0.974
Locus YIL066C, strain RNR3, stronger effect = lower value
  normalized growth: 0.912
Locus YIL073C, strain SPO22, stronger effect = lower value
  normalized growth: 0.936
Locus YIL125W, strain kgd1, stronger effect = lower value
  normalized growth: 0.958
Locus YIR030C, strain dcg1, stronger effect = lower value
  normalized growth: 0.969
Locus YJL095W, strain BCK1, stronger effect = lower value
  normalized growth: 0.33 (active)
Locus YJL134W, strain LCB3, stronger effect = lower value
  normalized growth: 1.04
Locus YJL168C, strain set2, stronger effect = lower value
  normalized growth: 1.01
Locus YJL187C, strain SWE1 (second series), stronger effect = lower value
  normalized growth: 0.925
Locus YJR043C, strain POL32, stronger effect = lower value
  normalized growth: 0.858
Locus YJR075W, strain HOC1, stronger effect = lower value
  normalized growth: 0.957
Locus YKL009W, strain mrt4, stronger effect = lower value
  normalized growth: 0.876 (active)
Locus YKL068W, stronger effect = lower value
  normalized growth: 0.949
Locus YKL085W, strain MDH1 (second series), stronger effect = lower value
  normalized growth: 0.904 (active)
Locus YKL085W, strain MDH1, stronger effect = lower value
  normalized growth: 0.904 (active)
Locus YKR001C, strain vps1, stronger effect = lower value
  normalized growth: 0.721 (active)
Locus YLR039C, strain RIC1, stronger effect = lower value
  normalized growth: 0.842
Locus YLR058C, strain SHM2, stronger effect = lower value
  normalized growth: 0.972
Locus YLR102C, strain apc9, stronger effect = lower value
  normalized growth: 0.982
Locus YLR262C, strain YPT6, stronger effect = lower value
  normalized growth: 0.709
Locus YLR268W, strain sec22, stronger effect = lower value
  normalized growth: 0.966
Locus YLR330W, strain CHS5, stronger effect = lower value
  normalized growth: 0.993
Locus YLR342W, strain FKS1 (second series), stronger effect = lower value
  normalized growth: 0.927
Locus YLR371W, strain rom2, stronger effect = lower value
  normalized growth: 0.714 (active)
Locus YLR418C, strain cdc73, stronger effect = lower value
  normalized growth: 0.745 (active)
Locus YML016C, strain PPZ1, stronger effect = lower value
  normalized growth: 1
Locus YML032C, strain rad52, stronger effect = lower value
  normalized growth: 0.824 (active)
Locus YML124C, strain tub3, stronger effect = lower value
  normalized growth: 0.993
Locus YMR078C, strain ctf18, stronger effect = lower value
  normalized growth: 0.987
Locus YMR223W, strain ubp8, stronger effect = lower value
  normalized growth: 0.895 (active)
Locus YMR307W, strain GAS1, stronger effect = lower value
  normalized growth: 0.212 (active)
Locus YNL067W, strain RPL9B, stronger effect = lower value
  normalized growth: 0.983
Locus YNL128W, strain TEP1, stronger effect = lower value
  normalized growth: 0.887
Locus YNL153C, strain GIM3, stronger effect = lower value
  normalized growth: 0.958
Locus YNL233W, strain BNI4, stronger effect = lower value
  normalized growth: 0.997
Locus YNL250W, strain rad50, stronger effect = lower value
  normalized growth: 0.891 (active)
Locus YNL271C, strain bni1, stronger effect = lower value
  normalized growth: 1
Locus YNL298W, strain CLA4, stronger effect = lower value
  normalized growth: 0.838 (active)
Locus YNL307C, strain MCK1, stronger effect = lower value
  normalized growth: 0.991
Locus YNR052C, strain pop2, stronger effect = lower value
  normalized growth: 0.815 (active)
Locus YOL012C, strain htz1
  normalized growth: 2.15 [resistant] (active)
Locus YOL147C, strain pex11, stronger effect = lower value
  normalized growth: 0.986
Locus YOR061W, strain CKA2, stronger effect = lower value
  normalized growth: 0.59 (active)
Locus YOR069W, strain VPS5, stronger effect = lower value
  normalized growth: 1.01
Locus YOR136W, strain idh2, stronger effect = lower value
  normalized growth: 0.951
Locus YOR144C, strain elg1, stronger effect = lower value
  normalized growth: 0.982
Locus YOR184W, strain ser1, stronger effect = lower value
  normalized growth: 0.79 (active)
Locus YOR316C, strain cot1, stronger effect = lower value
  normalized growth: 0.984
Locus YPL055C, strain LGE1, stronger effect = lower value
  normalized growth: 0.841
Locus YPL241C, strain CIN2, stronger effect = lower value
  normalized growth: 0.989
Locus YPR119W, strain clb2, stronger effect = lower value
  normalized growth: 0.988
Locus YPR141C, strain kar3, stronger effect = lower value
  normalized growth: 0.981
Locus YPR163C, strain tif3, stronger effect = lower value
  normalized growth: 0.935
Locus YPR167C, strain met16, stronger effect = lower value
  normalized growth: 0.861 (active)
Strain wtn01, stronger effect = lower value
  normalized growth: 0.955
